Source: PubChem BioAssay (NCI)
The panel holds about 79,000 compounds, 15% with a hit somewhere; the sample as a whole holds those more often. Activity calls are given as the source filed them. No stated cut-off is given here; in the data, active means growth inhibition above about 70%; inactive means the rest.

How the values were obtained:
[1] = NCI Yeast Anticancer Drug Screen. Data for the mec2-1 strain (AID 157); conditions: S. cerevisiae mec2-1 strain, active compounds read high
Method in brief: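 Strain: mec2-1 (DNA repair/cell cycle alteration). Compound exposure, then growth measured; inhibition expressed relative to vehicle.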

[2] = NCI Yeast Anticancer Drug Screen. Data for the rad14 strain (AID 159);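 further: 0% = growth of vehicle-treated control cultures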; conditions: S. cerevisiae rad14 strain growth inhibition, active compounds read high
Method in brief: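 A mutant yeast strain defective in DNA damage repair is treated with compound; inhibition of its growth is scored against untreated, vehicle-exposed cultures.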

[3] = NCI Yeast Anticancer Drug Screen. Data for the sgs1 mgt1 strain (AID 161);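 further: 0% = growth of cultures given vehicle only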; conditions: S. cerevisiae sgs1 mgt1 strain, active compounds read high
Method in brief: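 Mutant yeast exposed to compound; growth scored against vehicle-only wells.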

[4] = NCI Yeast Anticancer Drug Screen. Data for the CLN2oe strain (AID 163);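 further: 0% = growth of vehicle-only control cultures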; conditions: S. cerevisiae CLN2oe strain, active compounds read high
Method in brief: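 Growth of a genetically modified yeast strain is measured after compound exposure and compared with cultures given vehicle alone.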

[5] = NCI Yeast Anticancer Drug Screen. Data for the cln2 rad14 strain (AID 165);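 further: 0% = growth equal to vehicle treated cultures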; conditions: S. cerevisiae cln2 rad14 strain, active compounds read high
Method in brief: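 Compounds are applied to the cln2 rad14 yeast strain, and growth is then compared with that of vehicle-treated cultures to give inhibition.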

[6] = NCI Yeast Anticancer Drug Screen. Data for the bub3 strain (AID 167); conditions: S. cerevisiae bub3 mutant strain, active compounds read high
Method in brief: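 Steps: expose the mutant yeast strain to compound; grow alongside vehicle-treated cultures; measure growth; express inhibition against the vehicle cultures.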

[7] = NCI Yeast Anticancer Drug Screen. Data for the wt2 strain (AID 169);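 further: 0% = growth of vehicle-treated yeast cultures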; conditions: S. cerevisiae wt2 strain growth inhibition, active compounds read high
Method in brief: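 This strain belongs to a panel of yeast strains with defined genetic alterations in DNA damage repair or cell cycle control. Compounds are applied, and growth inhibition is measured against vehicle-treated cultures.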

[8] = NCI Yeast Anticancer Drug Screen. Data for the mlh1 strain (AID 171);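 further: 0% = growth of vehicle-treated control cultures of the same strain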; conditions: S. cerevisiae mlh1 strain growth inhibition, active compounds read high
Method in brief: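 Growth of the mutant yeast strain after compound exposure, expressed as inhibition relative to vehicle-only controls.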

[9] = NCI Yeast Anticancer Drug Screen. Data for the sgs1 strain (AID 173);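 further: 0% = growth of vehicle-only control cultures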; conditions: S. cerevisiae sgs1 mutant, active compounds read high
Method in brief: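 Growth of a yeast strain bearing a defined genetic alteration is measured after compound treatment. Inhibition is expressed relative to vehicle-only controls.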

[10] = NCI Yeast Anticancer Drug Screen. Data for the mlh1 rad18 strain (AID 175); conditions: S. cerevisiae mlh1 rad18 strain growth inhibition, active compounds read high
Method in brief: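 Read-out is yeast growth inhibition, calculated against vehicle-only controls. The compound was applied to a strain engineered with DNA damage repair alterations.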

[11] = NCI Yeast Anticancer Drug Screen. Data for the rad18 strain (AID 177); conditions: S. cerevisiae rad18 mutant growth inhibition, active compounds read high
Method in brief: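 Growth of the mutant yeast strain after compound exposure, normalised to vehicle-only cultures.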

[12] = NCI Yeast Anticancer Drug Screen. Data for the rad52 strain (AID 147);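 further: 0% = growth of vehicle-treated control cultures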; conditions: S. cerevisiae rad52 mutant growth inhibition, active compounds read high
Method in brief: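 Compounds are applied to a genetically defined yeast strain lacking normal DNA damage repair, and inhibition of growth is expressed relative to cultures given vehicle only.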

[13] = NCI Yeast Anticancer Drug Screen. Data for the wt1 strain (AID 149);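 further: 0% = growth of vehicle-treated wt1 cultures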; conditions: S. cerevisiae wt1 strain (SPY 50644) growth inhibition, active compounds read high
Method in brief: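 Compounds are added to wt1 yeast cultures. Growth is then measured. Inhibition is expressed relative to vehicle-treated controls.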

[14] = NCI Yeast Anticancer Drug Screen. Data for the rad50EPP+ strain (AID 151);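 further: 0% = growth of vehicle-treated control cultures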; conditions: S. cerevisiae rad50 mutant strain, active compounds read high
Method in brief: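 Compounds were applied to the rad50EPP+ yeast strain, which bears a defined DNA repair alteration, and growth inhibition was determined relative to vehicle-treated cultures.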

[15] = NCI Yeast Anticancer Drug Screen. Data for the mgt1 strain (AID 153); conditions: S. cerevisiae mgt1 mutant growth inhibition, active compounds read high
Method in brief: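 Strain: mgt1 yeast, one of a set carrying defined DNA damage repair or cell cycle control alterations. Compound-treated growth compared with vehicle.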

[16] = NCI Yeast Anticancer Drug Screen. Data for the rad50 strain (AID 155);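 further: 0% = growth of vehicle-only cultures of the same strain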; conditions: S. cerevisiae rad50 strain growth inhibition, active compounds read high
Method in brief: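 Inhibition values express reduced yeast growth in compound-treated cultures relative to vehicle-treated controls.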

[17] = at 5.0 µM (retest, dose inferred, filed as 0.5)
[18] = at 50.0 µM (retest, dose inferred, filed as 5.0)

Measured: growth inhibition

CC(CC/C(=N/O)c1ccccc1)(CC/C(=N\O)c1ccccc1)[N+](=O)[O-] (stereo unspecified)
active: [1]; at 50.0 µM 96.5% | [4]; at 100.0 µM 71% | [5]; at 50.0 µM 91.7% | [6]; at 50.0 µM 90.8% | [10]; at 50.0 µM 96.8% | [11]; at 100.0 µM 84%
inactive: [1]; [17] -11% | [1]; at 11.0 µM -5% | [1]; at 33.0 µM -5% | [1]; [18] 21% | [1]; at 100.0 µM 56% | [2]; at 1.2 µM -2% | [2]; at 3.7 µM 1% | [2]; at 11.0 µM -5% | [2]; at 33.0 µM -3% | [2]; at 100.0 µM 65% | [3]; [17] 0% | [3]; [18] 53% | [3]; at 50.0 µM 37% | [4]; at 1.2 µM -7% | [4]; at 3.7 µM -11% | [4]; at 11.0 µM -13% | [4]; at 33.0 µM -12% | [5]; [17] 2% | [5]; [18] 39% | [6]; at 1.2 µM -6% | [6]; at 3.7 µM -5% | [6]; [17] 8% | [6]; at 11.0 µM -9% | [6]; at 33.0 µM -9% | [6]; [18] 6% | [6]; at 100.0 µM 52% | [7]; at 1.2 µM -10% | [7]; at 3.7 µM -11% | [7]; at 11.0 µM -16% | [7]; at 33.0 µM -10% | [7]; at 100.0 µM 20% | [8]; at 1.2 µM -4% | [8]; at 3.7 µM -3% | [8]; at 11.0 µM -7% | [8]; at 33.0 µM -6% | [8]; at 100.0 µM 32% | [9]; at 1.2 µM -13% | [9]; at 3.7 µM 0% | [9]; at 11.0 µM -11% | [9]; at 33.0 µM -11% | [9]; at 100.0 µM 55% | [10]; [17] 5% | [10]; [18] 46% | [11]; at 1.2 µM 0% | [11]; at 3.7 µM -4% | [11]; at 11.0 µM -6% | [11]; at 33.0 µM 0%

O=C(O)c1ccc2cc(Cl)c3ccccc3c2c1
inactive: [12]; at 1.2 µM 1% | [12]; at 3.7 µM 9% | [12]; at 11.0 µM 28% | [12]; at 33.0 µM 55% | [12]; at 100.0 µM 67% | [13]; at 1.2 µM -4% | [13]; at 3.7 µM 3% | [13]; at 11.0 µM 11% | [13]; at 33.0 µM 30% | [13]; at 100.0 µM 43% | [14]; at 1.2 µM 3% | [14]; at 3.7 µM 9% | [14]; at 11.0 µM 17% | [14]; at 33.0 µM 24% | [14]; at 100.0 µM 21% | [15]; at 1.2 µM -1% | [15]; at 3.7 µM -4% | [15]; at 11.0 µM 15% | [15]; at 33.0 µM 41% | [15]; at 100.0 µM 60% | [16]; at 1.2 µM 2% | [16]; at 3.7 µM 12% | [16]; [17] 23% | [16]; at 11.0 µM 31% | [16]; at 33.0 µM 52% | [16]; at 100.0 µM 67% | [1]; at 1.2 µM -5% | [1]; at 3.7 µM 7% | [1]; [17] 1% | [1]; at 11.0 µM 25% | [1]; at 33.0 µM 44% | [1]; at 100.0 µM 54% | [2]; at 1.2 µM 0% | [2]; at 3.7 µM 7% | [2]; at 11.0 µM 20% | [2]; at 33.0 µM 42% | [2]; at 100.0 µM 58% | [3]; [17] 35% | [4]; at 1.2 µM -10% | [4]; at 3.7 µM -13% | [4]; at 11.0 µM 23% | [4]; at 33.0 µM 41% | [4]; at 100.0 µM 57% | [5]; [17] 30% | [6]; at 1.2 µM -4% | [6]; at 3.7 µM 1% | [6]; [17] 17% | [6]; at 11.0 µM 17% | [6]; at 33.0 µM 31% | [6]; at 100.0 µM 30% | [7]; at 1.2 µM -3% | [7]; at 3.7 µM 0% | [7]; at 11.0 µM 15% | [7]; at 33.0 µM 42% | [7]; at 100.0 µM 56% | [8]; at 1.2 µM 0% | [8]; at 3.7 µM 4% | [8]; at 11.0 µM 26% | [8]; at 33.0 µM 49% | [8]; at 100.0 µM 66% | [9]; at 1.2 µM 0% | [9]; at 3.7 µM 8% | [9]; at 11.0 µM 29% | [9]; at 33.0 µM 53% | [9]; at 100.0 µM 68% | [10]; [17] 58% | [11]; at 1.2 µM 2% | [11]; at 3.7 µM 3% | [11]; at 11.0 µM 19% | [11]; at 33.0 µM 39% | [11]; at 100.0 µM 55%
active: [16]; [18] 93% | [16]; at 50.0 µM 94.9% | [1]; [18] 89% | [1]; at 50.0 µM 94% | [3]; [18] 93% | [3]; at 50.0 µM 93.9% | [5]; [18] 92% | [5]; at 50.0 µM 92.8% | [6]; [18] 86% | [6]; at 50.0 µM 91.4% | [10]; [18] 93% | [10]; at 50.0 µM 94.8%
